# Screening data as filed in PubChem.
# Pf growth 96h = P. falciparum growth inhibition at 96 hours; P. falciparum luciferase reporter growth, 96 h; Potency, µM (highest dose often 28.7 µM), without a hit: at the top dose activity change, negative = inhibition, hits mostly inhibitors; 6.9% of 320,000 active; AID 504834; further: potency means the concentration at half of the fitted maximal effect
#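 Delayed-death screen, second-generation endpoint: infected erythrocytes, 2% hematocrit, 0.05% parasitemia final; 96 hours at 37 C, 5% CO2; luciferase detection reagent; luminescence decrease equals reduced growth.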
# HCMV antiviral = human cytomegalovirus inhibition | HFF cells, HCMV-luciferase reporter, 72 h; hits give low values | activity change, negative = inhibition, % at 57.5 µM | 4.5% of 410,000 active; in the data active means activity change below about -60%; inconclusive means no clear call, values can overlap the other calls; inactive means above about -39%
#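 Human foreskin fibroblasts infected with luciferase-reporter HCMV at MOI 1 PFU/cell, compounds at two doses. Luciferase measured 72 h post infection; normalized to buffer-only basal and Salinomycin (10uM) controls.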
# Sm TGR block = blocks Schistosoma mansoni thioredoxin glutathione reductase | Q962Y6 | 3% of 360,000 active | Potency, µM (titrated, usually from 114 µM), for the others: at the top dose activity change, negative = inhibition, usual class: inhibitors | purified TGR, DTNB reduction, TNB absorbance 405 nm; further: potency means the concentration at half of the fitted maximal effect; nearly all actives have a fitted effect of over 60% in size
#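 First, TGR (20 nM dispensed) and NADPH were mixed with compound. Second, a 15 min room-temperature incubation followed. Third, further NADPH and then DTNB were added to start the reaction. Finally, TNB absorbance was monitored kinetically.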
# FBPA Giardia inh = blocks Giardia fructose-bisphosphate aldolase activity. A8B2U2. purified Giardia FBPA. Potency, µM (top dose mostly 59.6 µM), for inactives: at the highest dose activity, negative = inhibition, most hits filed as inhibitors. 0.71% of 290,000 active. AID 2451; further: potency means the concentration at half of the fitted maximal effect; nearly all actives have a fitted effect of over 55% in size
# Target sequence (A8B2U2 whole entry, looked up): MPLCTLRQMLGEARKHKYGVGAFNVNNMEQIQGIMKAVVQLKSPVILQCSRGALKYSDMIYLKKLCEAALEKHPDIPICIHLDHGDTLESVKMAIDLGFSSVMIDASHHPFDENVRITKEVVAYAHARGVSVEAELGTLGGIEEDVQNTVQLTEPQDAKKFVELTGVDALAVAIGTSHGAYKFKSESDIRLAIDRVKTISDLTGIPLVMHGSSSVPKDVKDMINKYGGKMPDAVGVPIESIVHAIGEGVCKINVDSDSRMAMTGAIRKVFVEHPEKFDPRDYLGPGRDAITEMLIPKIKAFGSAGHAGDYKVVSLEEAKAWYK
#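 40 nM FBPA preincubated 10 min at RT with compound (up to 57.5 uM final), then substrate plus GAPDH/TPI/NAD/arsenate coupling and diaphorase/resazurin added. Fluorescence read after 20 min at RT, 525/598 nm.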
# Pf growth 48h = inhibits P. falciparum growth in the first generation, 48 h | P. falciparum luciferase growth in erythrocytes, 48 h | 5.9% of 310,000 active | Potency, µM (top dose mostly 28.7 µM), without a hit: at the highest dose activity change, negative = inhibition, hits mostly inhibitors; further: potency means the concentration at half of the fitted maximal effect
#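 First compound was added to culture medium, then infected red cells at 0.1% parasitemia and 2% hematocrit (final). After incubation at 37 C under 5% CO2, luciferase detection reagent was dispensed and light output recorded.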
# * marks the source's active call; other numbers are inactive results; u = inconclusive; x = no result shown; [ ] = remark or other dose. Only some compounds are listed: those with a hit (about 14% of all), similar ones and a draw of the others. Unless noted, the call rests on the fitted dose curve; in most records, active means well fitted curve in the direction sought with a large enough effect; inconclusive means small, poorly fitted or top-dose-only effect, or another doubt; inactive means no such curve, though single readings can be large; an effect the other way counts as inactive or inconclusive. On the % scale 0 is the no-effect control and ±100 the full control effect.
SMILES,Pf growth 96h,HCMV antiviral,Sm TGR block,FBPA Giardia inh,Pf growth 48h
O=C(CCNC(=O)c1ccc(Cl)cc1)NCC(c1ccco1)N1CCCC1 (centres undefined),u,-21,-12%,x,12µM*
O=C(Nc1ccc2oc(-c3ccccc3F)nc2c1)c1cncc(Br)c1,x,-12,-11%,-1%,8.3µM*
NC(CCc1ccccc1)c1csc(NC(=O)Nc2cccc(C(F)(F)F)c2)n1 (centres undefined),x,-98*,x,x,x
COc1ccc(CN(C)CC(O)COC(c2ccccc2)c2ccccc2)c(OC)c1OC (centres undefined),u,-28,0%,10%,10µM*
COc1ccc(C)cc1NC(=O)c1cc(S(=O)(=O)NCCC2=CCCCC2)ccc1F,x,-17,10%,x,x
CC(C)(C)c1ccc(C(=O)NNc2cc(N3CCOCC3)nc(N3CCOCC3)n2)cc1,-20%,48,1%[57.1 µM],u,12µM*
C=CCOC(=O)C1=C(C)NC(SCC(=O)Nc2nccs2)=C(C#N)C1c1cccs1 (centres undefined),4.1µM*,u,-19%,8%,4.7µM*
COc1cccc(-c2nnc(SCC(=O)N3CCCC3=O)n2-c2ccccc2)c1,x,0,0%,2%,28%
CSc1cccc(NC(=O)Nc2ccccc2)c1,-2%,-12,13%,0%,47%
c1cncc(C2Nc3cccc4cccc(c34)N2)c1,u,7,8.9µM*,u,u
COc1cccc(N2CCc3c(C)nc4ccc(Cl)cc4c32)c1,12µM*,-22,1%,12%,13µM*
CCOC(=O)COc1ccccc1/C=C1/NC(=O)NC1=O,10µM*,-25,-7%,-6%,14%
O=C(C1=C[C@H](c2ccc3c(c2)OCO3)C[C@H](OCCCCO)O1)N1CCN(Cc2ccccc2)CC1,13µM*,1,25µM*,-26%,u
CNc1cncc(-c2cccc(NS(C)(=O)=O)c2)n1,x,-5,x,x,x
CCOC(=O)c1sc2ncn(/N=C/c3ccccn3)c(=O)c2c1C,6.6µM*,x,7%,2%,10%
COc1cccc(C(=O)Nc2cc(C(=O)NCc3ccc(C)cc3)ccc2N2CCC3(CC2)CC(c2cccc(Br)c2)=NO3)c1,-6%,1,-8%,x,10µM*
N#Cc1ccc(S(=O)(=O)N2CCN(C(=O)[C@@H]3CCCN3C(=O)c3cccs3)CC2)cc1,u,-36,-10%,x,-10%
CCCS(=O)(=O)N1CC(=O)N(c2cc(C)cc(C)c2)C(C)(C(=O)NC2CCCCCC2)C1 (centres undefined),x,0,0%,x,x
CCN(CC(O)Cn1c2ccccc2c2ccccc21)S(=O)(=O)c1ccc(C)cc1 (centres undefined),x,12,-11%,-8%,x
Cc1ccc(CN2C(=O)c3ccccc3Sc3ccc(C(=O)NCCCN4CCOCC4)cc32)cc1,44%,-38,3%,-2%,12µM*
Clc1ccc(C(c2nnnn2C2CCCC2)N2CCSCC2)cc1 (centres undefined),80%,-40,2%,-1%,-23%
CCc1nc2ccccc2c(C(=O)OCC(=O)Nc2ccc(S(=O)(=O)N3CCOCC3)cc2)c1C,21%,-32,0%,-3%,9.3µM*
Cc1ccc(/C=C2\SC(=S)N(CCCC(=O)N3CCOCC3)C2=O)cc1,-21%,u,0%,x,13µM*
CCOC(=O)C1CCCN(C(=O)C2(c3ccc(Cl)cc3)CCCC2)CC1 (centres undefined),x,-23,x,x,x
COC(=O)c1cccc(Nc2nn3c(=O)c4cc5c(cc4nc3s2)OCO5)c1,x,7,0%,x,x
SMILES,Pf growth 96h,HCMV antiviral,Sm TGR block,FBPA Giardia inh,Pf growth 48h
O=c1[nH]c(=S)[nH]cc1Oc1ccc(Cl)cc1Cl,22%,-97*,0%,6%,-14%
Cc1cccc(C)c1NC(=O)CNC(=O)CNC(=O)Cc1cccc2ccccc12,-10%,-3,6.3µM*,x,-3%
COc1cc(-c2nnc(SCC3(c4ccc(Br)cc4)OCCO3)o2)cc(OC)c1OC,13µM*,-4,0%,-2%,10µM*
COc1ccccc1NC1=C(N2CCCCC2)C(=O)c2ccccc2C1=O,0.093µM*,x,u,u,0.046µM*
Cc1ccc(-c2cc(C(=O)NCCCN3CCCC3)c3ccccc3n2)cc1C,u,-23,0%,x,5.2µM*
O=C(N/C(=C/c1ccco1)C(=O)N1CCc2ccccc21)c1ccco1,u,6,32µM*,-29%,-15%
CCOc1ccc(S(=O)(=O)N2CCC(C(=O)NCc3ccccc3CN3CCCC3)CC2)cc1,13µM*,u,0%,x,9.3µM*
O=[N+]([O-])c1cc([As](=O)(O)O)ccc1O,1.7µM*,-26,32µM*,-26%,2.6µM*
COc1ccc(-c2nc(CSCC(=O)NCCCN3CCCC3=O)c(C)o2)cc1,17%,-30,-24%,-5%,4%
COc1cc(/C=N\NC(=O)c2ccc(-c3ccccc3)cc2)cc(OC)c1OC(C)=O,u,25,u,x,u
N#Cc1nc(COc2ccccc2Cl)oc1NCCc1ccccc1,x,1,-24%,x,x
O=C(CCN1C(=O)c2ccccc2C1=O)Nc1sc2c(c1C(=O)NCC1CCCO1)CCC2 (centres undefined),u,-32,-6%,2%,14%
COc1ccc(NC(=O)CSc2ccc(-c3ccccn3)nn2)cc1OC,u,1,-11%,-20%,u
COc1ccc2c(c1)C(=O)N(c1ccccc1)C(=O)C2,u,86,81%,3%,u
Cc1cccc(NC(=S)NCC(c2cccnc2)N(C)C)c1 (centres undefined),46%,-71*,-1%,1%,-3%
